Test results from PubChem BioAssay (EPA / NIEHS).
Several values for one entry are separate records, joined by “and”; a condition that tells them apart may be missing. Equal entries are not always repeated. Inconclusive results are not listed. Activity calls are given as the source filed them. How the source made its calls: active means hit-call score of the fitted dose curve at least 0.9, where 1 is the maximum; inconclusive means response in the unintended direction; inactive means score below 0.9.

molecular target: mouse Estrogen Receptor alpha (Era), Esr1 (gene 13982) (UniProt P19785); assay: NVS_NR_mERa: NovaScreen (NVS) Nuclear Receptor Binding Assay for mouse Estrogen Receptor alpha (Era) (AID 2283378)
Protocol: NVS_NR_mERa is a biochemical, single-readout assay that uses extracted gene-proteins in a cell-free assay. Measurements were taken 18 hours after chemical dosing in a 96-well plate.NVS_NR_mERa is one of one assay component(s) measured or calculated from the NVS_NR_mERa assay. It is designed to make measurements of radioligand binding, a form of binding reporter, as detected with scintillation counting signals by Filter-based radiodetection technology.Data from the assay component NVS_NR_mERa was analyzed into 1 assay endpoint. This assay endpoint, NVS_NR_mERa, was analyzed in the positive analysis fitting direction relative to DMSO as the negative control and baseline of activity. Using a type of binding reporter, loss-of-signal activity can be used to understand changes in the binding as they relate to the gene Esr1. Furthermore, this assay endpoint can be referred to as a primary readout, because the performed assay has only produced 1 assay endpoint. To generalize the intended target to other relatable targets, this assay endpoint is annotated to the nuclear receptor intended target family, where the subfamily is steroidal.
Binding assays used specific radioligands (tritiated, iodinated) with non-radioactive competitive displacement ligands in agonist or antagonist protocols (as indicated) and various reference compounds and inhibitors to titrate specific binding to receptors and transporters. Most enzyme assays (CYPs, kinases, phosphatases, proteases, HDACs) used recombinant protein and specific substrates (fluorescence mostly, some colorimetric and radioactive) and inhibitors, followed by a biochemical separation of substrate and product. All assays for the biochemical HTS were initially run in duplicate at a single concentration (10 uM for CYP450 assays and 25 uM for all others). […] Each assay was run with positive and negative controls, and concurrent controls on every plate. The follow-up (secondary) screen tested active chemical-pairs in concentration series, as well as a few additional assays not tested in the primary screen, some selected negative inactives, and several cases re-run in the concentration series for confirmatory purposes.

Sequence of mouse Estrogen Receptor alpha (Era), Esr1 (gene 13982) (P19785 whole entry, looked up): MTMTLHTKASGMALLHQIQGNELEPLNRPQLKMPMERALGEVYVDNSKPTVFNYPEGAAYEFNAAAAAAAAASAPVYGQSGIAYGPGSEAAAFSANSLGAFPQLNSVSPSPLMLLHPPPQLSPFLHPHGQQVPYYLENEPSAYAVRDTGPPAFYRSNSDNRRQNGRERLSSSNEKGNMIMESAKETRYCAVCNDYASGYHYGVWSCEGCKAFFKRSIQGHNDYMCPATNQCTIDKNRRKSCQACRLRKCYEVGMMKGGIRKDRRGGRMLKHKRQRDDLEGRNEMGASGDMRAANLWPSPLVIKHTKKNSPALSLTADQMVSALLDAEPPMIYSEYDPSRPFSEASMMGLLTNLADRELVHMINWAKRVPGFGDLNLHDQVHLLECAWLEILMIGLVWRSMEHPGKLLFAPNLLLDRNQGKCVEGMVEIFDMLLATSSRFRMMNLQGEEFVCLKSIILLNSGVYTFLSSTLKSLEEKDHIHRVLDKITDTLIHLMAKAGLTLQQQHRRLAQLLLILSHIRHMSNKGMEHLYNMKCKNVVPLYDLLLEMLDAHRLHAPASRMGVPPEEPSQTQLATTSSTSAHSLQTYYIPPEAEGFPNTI

Compound | AC50 | outcome
CCCCCCCCCCCCOC(=O)c1cc(O)c(O)c(O)c1 | 12.4 µM (active) | 
C=CC(C)(CCC=C(C)C)OC(C)=O (stereo not given) |  | inactive
Nc1cc(Cl)c(-c2cc(Cl)c(N)cc2Cl)cc1Cl | 0.389 µM (active) | 
CN(Cc1cnc2nc(N)nc(N)c2n1)c1ccc(C(=O)N[C@@H](CCC(=O)O)C(=O)O)cc1 |  | inactive
NCc1cccc(CN)c1 | 6.34 µM (active) | 
C[C@]12CC[C@@H]3c4ccc(O)cc4CC[C@H]3[C@@H]1CC[C@@H]2OC(=O)CCC1CCCC1 | 0.0452 µM (active) | 
NC(=NCCCCCCN=C(N)/N=C(\N)Nc1ccc(Cl)cc1)/N=C(\N)Nc1ccc(Cl)cc1 | 137 nM (active) and 292 nM (active) | 
CCCCCCOC(=O)c1ccc(O)cc1 | 3.82 µM (active) | 
CCCCCCCCCCCCCC[n+]1ccccc1 |  | inactive
CCCCCCc1ccc(N)cc1 | 0.138 µM (active) | 
